Results on eight targets are retold here after the supplement of paper PMC10849652.

Targets with a hit are over-represented here; the source holds about 8,800 in all. About 0.5% of all pairs of compound and target were hits. A number with no mark means an inactive call.

Holding throughout (assay): log2 fold change, soluble protein after heating vs DMSO (PISA); higher = thermal stabilisation; K562 lysate, 10 uM; active = over 0.2 and 3.5 SD of the protein, either way, in both replicates (recomputed)
Compound in assay [1]: CC1=C2C(=CC=C1)N=C(N(C2=O)C3=CC=CC=C3C)CN4C=NC5=C(N=CN=C54)N
In short, it runs like this: (§1)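 To prepare the extract, K562 pellets were dounce-homogenised in PBS pH 7.4 with 1 mM MgCl2, giving crude material at 1 mg/mL protein. This was treated with 10 μM compound for 30 min, then heated in aliquots for 3 min over 48°C-58°C before pooling and addition of NP-40 to 0.5% at 4°C. Centrifugation at 21,000xg for 90 min left soluble protein in the supernatant, which TMTpro 16plex LC-MS/MS quantified with equalised channel sums. Results are log-two fold changes in thermal stability compared with solvent controls, from duplicates.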

Compound in assay [2]: C1=CC=C(C=C1)[C@H](COC2=CC3=C(C=C2)NC(=O)N3)NC(=O)C4=CC=CN(C4=O)CC5=CC(=C(C=C5)F)F
In short, it runs like this:
as §1

Compound in assay [3]: CC1=C(SC2=C1C(=N[C@H](C3=NN=C(N32)C)CC(=O)N)C4=CC=C(C=C4)Cl)C
In outline:
as §1

Compound in assay [4]: Cc1sc2c(c1C)C(c1ccc(Cl)cc1)=N[C@@H](CC(=O)OC(C)(C)C)c1nnc(C)n1-2
In short, it runs like this: as §1

Compound in assay [5]: c1ccc([C@@H]2C[C@H]2NC2CCNCC2)cc1
In outline:
as §1

Chain of UniProt Q8IYX8 (Q8IYX8 whole entry, looked up): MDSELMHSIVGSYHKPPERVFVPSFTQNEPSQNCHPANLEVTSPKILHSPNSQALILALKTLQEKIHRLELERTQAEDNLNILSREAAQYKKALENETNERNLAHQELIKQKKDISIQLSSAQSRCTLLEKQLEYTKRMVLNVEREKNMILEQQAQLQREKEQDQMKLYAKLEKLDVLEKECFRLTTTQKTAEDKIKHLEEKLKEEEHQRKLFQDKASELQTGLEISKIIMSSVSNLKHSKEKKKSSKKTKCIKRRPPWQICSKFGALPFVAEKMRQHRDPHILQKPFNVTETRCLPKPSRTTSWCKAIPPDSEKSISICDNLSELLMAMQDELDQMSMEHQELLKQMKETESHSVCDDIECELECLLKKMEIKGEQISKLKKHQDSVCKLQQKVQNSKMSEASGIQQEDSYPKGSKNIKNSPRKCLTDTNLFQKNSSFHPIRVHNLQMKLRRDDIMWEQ
Chain of UniProt Q7Z7K6 (Q7Z7K6 whole entry, looked up): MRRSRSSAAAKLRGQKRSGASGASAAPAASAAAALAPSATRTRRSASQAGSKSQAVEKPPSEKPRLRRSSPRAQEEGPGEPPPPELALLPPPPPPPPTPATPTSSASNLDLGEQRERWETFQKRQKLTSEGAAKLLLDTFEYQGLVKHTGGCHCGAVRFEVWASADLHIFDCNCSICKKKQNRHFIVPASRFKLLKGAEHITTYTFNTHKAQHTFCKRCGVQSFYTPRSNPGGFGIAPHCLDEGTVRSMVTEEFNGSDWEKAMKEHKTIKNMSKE
Chain of UniProt Q9P281 (Q9P281 whole entry, looked up): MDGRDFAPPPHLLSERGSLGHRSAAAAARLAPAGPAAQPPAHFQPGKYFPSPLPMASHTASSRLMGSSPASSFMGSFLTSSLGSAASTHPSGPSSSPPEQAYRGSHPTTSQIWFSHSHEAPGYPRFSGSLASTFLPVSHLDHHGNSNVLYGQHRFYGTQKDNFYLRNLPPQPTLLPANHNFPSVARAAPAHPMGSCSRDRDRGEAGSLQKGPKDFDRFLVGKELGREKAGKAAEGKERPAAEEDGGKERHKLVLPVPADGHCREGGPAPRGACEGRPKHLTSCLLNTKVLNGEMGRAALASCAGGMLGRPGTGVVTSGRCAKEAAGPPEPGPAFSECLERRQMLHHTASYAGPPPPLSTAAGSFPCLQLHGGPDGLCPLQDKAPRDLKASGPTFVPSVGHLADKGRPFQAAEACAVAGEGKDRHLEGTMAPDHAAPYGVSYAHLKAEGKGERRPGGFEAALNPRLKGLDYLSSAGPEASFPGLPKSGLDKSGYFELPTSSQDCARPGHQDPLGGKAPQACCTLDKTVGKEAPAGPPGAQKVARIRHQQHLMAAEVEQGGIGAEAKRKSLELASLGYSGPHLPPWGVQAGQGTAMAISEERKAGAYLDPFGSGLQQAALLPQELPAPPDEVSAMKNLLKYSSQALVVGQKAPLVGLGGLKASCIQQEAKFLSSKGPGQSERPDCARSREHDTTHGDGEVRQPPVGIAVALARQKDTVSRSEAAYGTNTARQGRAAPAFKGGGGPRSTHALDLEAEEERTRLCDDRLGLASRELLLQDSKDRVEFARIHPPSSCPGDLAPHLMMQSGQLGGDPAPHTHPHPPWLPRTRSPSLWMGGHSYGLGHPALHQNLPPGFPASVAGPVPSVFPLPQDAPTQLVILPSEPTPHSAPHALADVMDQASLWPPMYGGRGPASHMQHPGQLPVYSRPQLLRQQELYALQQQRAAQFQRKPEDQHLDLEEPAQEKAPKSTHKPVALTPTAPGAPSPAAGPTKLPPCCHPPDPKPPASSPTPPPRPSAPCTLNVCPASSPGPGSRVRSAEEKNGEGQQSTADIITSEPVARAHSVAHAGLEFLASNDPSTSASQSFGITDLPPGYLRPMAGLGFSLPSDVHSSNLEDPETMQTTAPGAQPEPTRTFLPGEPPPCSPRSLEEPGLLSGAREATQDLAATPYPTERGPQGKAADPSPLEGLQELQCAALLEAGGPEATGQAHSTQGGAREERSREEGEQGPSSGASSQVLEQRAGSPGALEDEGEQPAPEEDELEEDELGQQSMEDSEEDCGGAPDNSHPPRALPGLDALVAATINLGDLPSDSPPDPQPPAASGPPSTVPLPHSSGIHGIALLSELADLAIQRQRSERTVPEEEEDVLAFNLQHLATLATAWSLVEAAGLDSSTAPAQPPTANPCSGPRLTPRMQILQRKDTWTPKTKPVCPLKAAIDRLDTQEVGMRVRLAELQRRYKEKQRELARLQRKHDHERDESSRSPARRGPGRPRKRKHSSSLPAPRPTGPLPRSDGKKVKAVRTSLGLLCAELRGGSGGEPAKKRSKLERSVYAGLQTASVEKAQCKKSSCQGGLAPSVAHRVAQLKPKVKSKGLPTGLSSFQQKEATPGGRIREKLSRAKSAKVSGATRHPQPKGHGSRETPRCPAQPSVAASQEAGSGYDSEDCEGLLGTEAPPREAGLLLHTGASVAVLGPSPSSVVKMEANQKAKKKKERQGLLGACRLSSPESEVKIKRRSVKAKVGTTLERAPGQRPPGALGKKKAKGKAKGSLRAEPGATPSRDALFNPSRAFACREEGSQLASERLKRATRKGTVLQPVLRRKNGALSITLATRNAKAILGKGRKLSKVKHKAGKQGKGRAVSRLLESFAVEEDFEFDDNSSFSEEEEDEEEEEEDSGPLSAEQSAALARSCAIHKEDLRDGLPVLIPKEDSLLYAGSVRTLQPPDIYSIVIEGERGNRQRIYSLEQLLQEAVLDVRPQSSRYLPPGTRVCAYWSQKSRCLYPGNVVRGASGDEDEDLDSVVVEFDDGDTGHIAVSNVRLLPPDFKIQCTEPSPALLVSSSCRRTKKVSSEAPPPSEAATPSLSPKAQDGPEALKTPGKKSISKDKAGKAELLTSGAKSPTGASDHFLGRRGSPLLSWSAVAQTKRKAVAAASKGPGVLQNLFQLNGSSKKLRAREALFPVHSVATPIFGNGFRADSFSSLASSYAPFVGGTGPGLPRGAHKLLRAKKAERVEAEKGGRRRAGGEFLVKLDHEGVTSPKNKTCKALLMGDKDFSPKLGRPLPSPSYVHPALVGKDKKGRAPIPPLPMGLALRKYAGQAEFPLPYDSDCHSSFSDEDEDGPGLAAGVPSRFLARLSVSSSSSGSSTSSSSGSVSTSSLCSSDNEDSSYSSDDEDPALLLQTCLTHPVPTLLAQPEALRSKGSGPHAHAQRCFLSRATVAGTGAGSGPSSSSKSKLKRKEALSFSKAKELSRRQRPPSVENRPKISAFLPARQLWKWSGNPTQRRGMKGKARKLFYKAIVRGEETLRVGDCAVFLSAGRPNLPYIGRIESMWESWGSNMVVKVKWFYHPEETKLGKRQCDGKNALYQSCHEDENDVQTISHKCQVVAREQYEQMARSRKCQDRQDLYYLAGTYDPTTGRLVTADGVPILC
Chain of UniProt Q6TDU7 (Q6TDU7 whole entry, looked up): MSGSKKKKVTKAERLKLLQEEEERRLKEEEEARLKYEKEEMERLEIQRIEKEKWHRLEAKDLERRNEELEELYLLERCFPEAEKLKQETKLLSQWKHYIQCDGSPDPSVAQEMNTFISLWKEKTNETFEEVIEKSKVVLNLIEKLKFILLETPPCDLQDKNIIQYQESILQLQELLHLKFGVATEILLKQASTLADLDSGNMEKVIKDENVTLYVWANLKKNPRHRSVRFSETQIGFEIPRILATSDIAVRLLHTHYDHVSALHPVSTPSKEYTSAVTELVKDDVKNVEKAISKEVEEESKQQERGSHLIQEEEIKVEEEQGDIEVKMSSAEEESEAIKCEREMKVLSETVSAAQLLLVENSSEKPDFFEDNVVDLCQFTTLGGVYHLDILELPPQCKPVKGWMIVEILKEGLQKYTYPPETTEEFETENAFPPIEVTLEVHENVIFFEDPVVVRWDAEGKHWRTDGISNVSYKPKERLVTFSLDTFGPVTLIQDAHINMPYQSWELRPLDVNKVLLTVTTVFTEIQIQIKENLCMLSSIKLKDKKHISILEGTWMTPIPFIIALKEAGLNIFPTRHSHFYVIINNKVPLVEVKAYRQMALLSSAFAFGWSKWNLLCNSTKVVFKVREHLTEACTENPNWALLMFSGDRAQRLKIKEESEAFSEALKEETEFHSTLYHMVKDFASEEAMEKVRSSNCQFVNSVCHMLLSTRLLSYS
Chain of UniProt Q1RMZ1 (Q1RMZ1 whole entry, looked up): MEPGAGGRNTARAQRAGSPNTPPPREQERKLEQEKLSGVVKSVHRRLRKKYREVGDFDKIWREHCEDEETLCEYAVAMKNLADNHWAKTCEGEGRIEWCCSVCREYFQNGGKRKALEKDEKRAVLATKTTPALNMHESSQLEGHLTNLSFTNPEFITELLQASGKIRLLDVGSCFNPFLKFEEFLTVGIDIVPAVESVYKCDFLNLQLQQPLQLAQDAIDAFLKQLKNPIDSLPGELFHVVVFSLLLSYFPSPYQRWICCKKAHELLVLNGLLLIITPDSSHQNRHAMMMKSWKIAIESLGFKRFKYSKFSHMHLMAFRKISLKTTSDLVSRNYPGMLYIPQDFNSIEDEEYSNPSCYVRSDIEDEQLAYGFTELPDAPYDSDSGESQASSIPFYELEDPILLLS
Chain of UniProt P30304 (P30304 whole entry, looked up): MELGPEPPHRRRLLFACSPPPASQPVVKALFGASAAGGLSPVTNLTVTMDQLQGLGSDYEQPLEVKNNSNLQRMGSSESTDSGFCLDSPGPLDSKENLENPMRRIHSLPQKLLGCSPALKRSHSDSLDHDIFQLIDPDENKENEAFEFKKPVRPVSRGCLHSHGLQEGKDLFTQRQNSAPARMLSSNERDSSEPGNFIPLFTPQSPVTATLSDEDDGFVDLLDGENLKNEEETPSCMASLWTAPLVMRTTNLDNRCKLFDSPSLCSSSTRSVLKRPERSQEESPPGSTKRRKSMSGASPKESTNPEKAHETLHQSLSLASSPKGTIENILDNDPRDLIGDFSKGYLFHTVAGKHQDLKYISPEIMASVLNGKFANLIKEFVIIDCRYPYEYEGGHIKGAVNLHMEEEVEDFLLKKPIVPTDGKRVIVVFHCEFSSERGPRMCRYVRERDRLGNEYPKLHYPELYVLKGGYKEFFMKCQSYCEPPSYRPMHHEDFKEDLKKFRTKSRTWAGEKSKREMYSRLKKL

BRAF, A0A2R8Y8E0: the log2 fold change in assay [1] was -0.13.

On to CEP57L1 (UniProt Q8IYX8), for which the log2 fold change in assay [2] is -0.078; in assay [3], 0.115; in assay [4] it was 0.143; in assay [5], 0.099.

As for BAHCC1 (UniProt Q9P281), the log2 fold change was 0.011 in assay [1], -0.187 in assay [4] and -0.696 (active) in assay [5].

Turning to CENPV (UniProt Q7Z7K6), the log2 fold change in assay [2] is 0.059; in assay [3], -0.217; in assay [1], -0.201; in assay [5], 0.166.

As to CDC25A (UniProt P30304), the log2 fold change in assay [4] is -0.064.

Regarding CASC1 (UniProt Q6TDU7), the log2 fold change in assay [2] was -0.256; in assay [3], 0.037; in assay [5], 0.046.

Regarding CAD (UniProt H7BZB3), the log2 fold change in assay [1] was -0.011; in assay [5] it was -0.003.

As for BMT2 (UniProt Q1RMZ1), the log2 fold change in assay [5] is 0.123.
